Where “and” joins values, the source holds several entries; their conditions need not be identical. Equal values may be shown once. This is part of a sample that, as a whole, favours compounds with a hit. Of some 83,000 tested, about 20% had one in any assay.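 For each line, cells grew in 96-well plates with the test compound present at a single concentration for 48 hours.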 Some compounds were tested as several samples or in several runs, with calls that do not always agree. Calls of active or inactive are those of the source. The calls were made as follows: active = growth percent below 10; inactive = the rest.

Holding throughout (test): NCI-60 one-dose screen, 48 h (100 = growth as untreated, 0 = no growth, -100 = all killed)
Holding throughout (details): 10 µM unless noted

For experiment [1], the system named is HCT-15 colon.
Experiment [2] concerns HT29 colon.
Experiment [3] relates to SNB-75 CNS.
Experiment [4] has as its system SNB-19 CNS.
Experiment [5] has as its system U251 CNS.
Experiment [6] has as its system PC-3 prostate.
In experiment [7] the test system is SK-MEL-5 melanoma.
The subject of experiment [8] is UACC-62 melanoma.
Experiment [9] has as its system LOX IMVI melanoma.
The test system of experiment [10] is SK-MEL-28 melanoma.
In experiment [11] the test system is SK-MEL-2 melanoma.
Experiment [12] deals with EKVX NSCLC.
The test system of experiment [13] is SN12C renal.
Experiment [14] has as its system TK-10 renal.
Experiment [15] relates to ACHN renal.
Experiment [16] deals with A498 renal.
The subject of experiment [17] is CCRF-CEM leukemia.
Experiment [18] concerns MOLT-4 leukemia.
In experiment [19] the test system is CAKI-1 renal.
In experiment [20] the test system is UO-31 renal.

Regarding `O=C1OC(Oc2ccc(Br)cc2)(c2ccccc2)c2ccccc21` (stereo unspecified), the growth in experiment [1] is 69.6% (inactive) and 58.6% (inactive); in [2] it was 74.6% (inactive) and 70.6% (inactive); in [3], 61.2% (inactive) and 77.1% (inactive); in experiment [4], 88.8% (inactive) and 102% (inactive); in [5], 78.9% (inactive) and 58.5% (inactive); in experiment [6] it was 80.7% (inactive) and 63.6% (inactive). Moreover, the growth in [7] is 97.3% (inactive); in experiment [8], 73.8% (inactive) and 83.9% (inactive); in [9], 77.5% (inactive) and 83.2% (inactive); in [10], 101% (inactive) and 120% (inactive); in [11] it was 74.2% (inactive) and 73.2% (inactive); in experiment [12] it was 96.4% (inactive) and 82.2% (inactive). Besides, the growth was 87.8% (inactive) and 98.2% (inactive) in experiment [13]; 89.4% (inactive) and 86.2% (inactive) in experiment [14]; 83.6% (inactive) and 80.3% (inactive) in experiment [15]; 80.1% (inactive) and 93.7% (inactive) in experiment [16]; 70.1% (inactive) and 46.1% (inactive) in experiment [17]; 77.4% (inactive) in experiment [18].
In the case of `COc1cc2c(c(OC)c1OC)-c1ccc(OC)c(=O)cc1[C@@H](NC(C)=O)CC2`, the growth is 12.2% (inactive) and 8.71% (active) and 3.71% (active) in experiment [1]; 9.16% (active) and 7.29% (active) and -16.8% (active) in [2]; 35.6% (inactive) and 76.6% (inactive) and 19.3% (inactive) in experiment [3]; 39.5% (inactive) and 30.5% (inactive) and 19% (inactive) in experiment [4]; 22.5% (inactive) and 14.1% (inactive) and 19% (inactive) in [5]; 25.6% (inactive) and 20.7% (inactive) and 7.6% (active) in experiment [6]. For the same compound, the growth in experiment [7] was -59.8% (active) and -36.1% (active) and -32% (active); in [8] it was 36.9% (inactive) and 40.9% (inactive) and 19.1% (inactive); in experiment [9], 15.7% (inactive) and 18.9% (inactive) and 26.5% (inactive); in experiment [10], 64.5% (inactive) and 62.4% (inactive); in experiment [11], -1.11% (active) and 20.8% (inactive) and 30.7% (inactive); in [12], 42.2% (inactive) and 34.6% (inactive) and 35.8% (inactive). The growth in experiment [13] was 35.3% (inactive) and 25.5% (inactive) and 46.8% (inactive); in [14], 61.7% (inactive) and 52.7% (inactive); in experiment [15] it was 27.8% (inactive) and 27.2% (inactive) and 30.5% (inactive); in experiment [19] it was 36.5% (inactive) and 21% (inactive) and 20.3% (inactive); in experiment [17] it was 8.93% (active) and 21.5% (inactive) and 3.02% (active); in [18], 7.82% (active) and 6.6% (active) and 6.73% (active).
For `O=[N+]([O-])c1ccccc1/C=N\Nc1ccccc1`, the growth is 42.5% (inactive) and 60.2% (inactive) in experiment [1]; 102% (inactive) and 111% (inactive) in experiment [2]; 71.4% (inactive) and 96% (inactive) in [3]; 96.2% (inactive) and 102% (inactive) in experiment [4]; 84.7% (inactive) and 90% (inactive) in experiment [5]; 63% (inactive) and 56.5% (inactive) in [6]. The growth in [7] was 90.3% (inactive) and 88.6% (inactive); in experiment [8] it was 18.7% (inactive) and 19.9% (inactive); in experiment [9], 71.7% (inactive) and 53.4% (inactive); in [10], 115% (inactive) and 117% (inactive); in [11] it was 86.9% (inactive) and 107% (inactive); in experiment [12] it was 69.3% (inactive) and 93.5% (inactive). For the same compound, the growth was 84.9% (inactive) and 87.6% (inactive) in experiment [13]; 118% (inactive) and 92.6% (inactive) in [14]; 61.4% (inactive) and 64.2% (inactive) in experiment [15]; 79.7% (inactive) and 70.1% (inactive) in experiment [16]; 65.1% (inactive) and 50.8% (inactive) in experiment [17]; 76.4% (inactive) and 89.9% (inactive) in experiment [18].
With `CN(C)CCC(=O)c1ccc(Cl)cc1`, the growth in experiment [1] is 111% (inactive) and 116% (inactive); in [2], 106% (inactive) and 100% (inactive); in experiment [3] it was 78.6% (inactive) and 114% (inactive); in experiment [4], 95% (inactive) and 109% (inactive); in [5], 113% (inactive) and 111% (inactive); in experiment [6] it was 92.5% (inactive) and 103% (inactive). In addition, the growth in [7] is 103% (inactive) and 112% (inactive); in [8] it was 98.5% (inactive) and 101% (inactive); in experiment [9] it was 113% (inactive) and 92.2% (inactive); in [11] it was 115% (inactive) and 118% (inactive); in experiment [12] it was 115% (inactive) and 124% (inactive); in experiment [13], 97.9% (inactive) and 102% (inactive). For the same compound, the growth in experiment [20] is 87.3% (inactive) and 95.4% (inactive); in experiment [14] it was 105% (inactive) and 119% (inactive); in experiment [15], 114% (inactive) and 105% (inactive); in experiment [19] it was 102% (inactive) and 106% (inactive); in experiment [17], 93.2% (inactive) and 73.9% (inactive); in [18], 94.7% (inactive) and 93.5% (inactive).
Regarding `COC(=O)[C@H]1CCCN1C(=O)C1CCCN1C(=O)[C@@H](Cc1ccccc1)NC(=S)Nc1cc(C(F)(F)F)cc(C(F)(F)F)c1` (stereo partly specified), the growth is 95.8% (inactive) and 75.5% (inactive) in experiment [1]; 111% (inactive) and 72.6% (inactive) in [2]; 85.4% (inactive) and 73.3% (inactive) in experiment [3]; 92.1% (inactive) and 86.7% (inactive) in experiment [4]; 98.8% (inactive) and 77% (inactive) in experiment [5]; 101% (inactive) and 53.3% (inactive) in [6]. The growth in [7] was 100% (inactive) and 88.2% (inactive); in [8] it was 94.7% (inactive) and 90.3% (inactive); in experiment [9], 103% (inactive) and 88.1% (inactive); in [10] it was 109% (inactive) and 99.4% (inactive); in [11], 109% (inactive) and 103% (inactive); in experiment [13], 96.1% (inactive) and 84% (inactive). Further, the growth in experiment [20] is 94.6% (inactive) and 59.1% (inactive); in experiment [14] it was 114% (inactive) and 90% (inactive); in experiment [15], 98.4% (inactive) and 85.6% (inactive); in [19], 89.2% (inactive); in experiment [17], 106% (inactive) and 72.2% (inactive); in experiment [18], 91.3% (inactive) and 42.9% (inactive).
For the compound `O=C(Oc1cccc(OC(=O)c2ccccc2)c1)c1ccccc1`, the growth in experiment [1] was 73% (inactive) and 102% (inactive); in [2], 79.9% (inactive) and 102% (inactive); in [3] it was 97.1% (inactive) and 79.6% (inactive); in experiment [4] it was 111% (inactive) and 98.9% (inactive); in experiment [5], 80.4% (inactive) and 101% (inactive); in [6], 9.09% (active) and 91.8% (inactive). Moreover, the growth is 101% (inactive) and 94.8% (inactive) in experiment [7]; 96.1% (inactive) and 100% (inactive) in experiment [8]; 78.3% (inactive) and 87.9% (inactive) in [9]; 93.2% (inactive) in experiment [11]; 102% (inactive) and 104% (inactive) in experiment [12]; 97.8% (inactive) and 99.4% (inactive) in [13]. For the same compound, the growth in experiment [20] was 50.4% (inactive) and 90.9% (inactive); in experiment [14], 133% (inactive) and 85.7% (inactive); in experiment [15] it was 103% (inactive) and 99.7% (inactive); in experiment [19], 102% (inactive) and 96.7% (inactive); in experiment [16] it was 99.2% (inactive) and 91.2% (inactive); in experiment [17] it was 80.4% (inactive) and 107% (inactive). Moreover, the growth in experiment [18] is 85% (inactive) and 91.3% (inactive).
As to `OC1CCC(Oc2cccc3cnc(Nc4ccc5nc[nH]c5c4)nc23)CC1` (stereo unspecified), the growth in [1] is 5.3% (active) and 81% (inactive); in [2], 2.98% (active) and 46% (inactive); in experiment [3], -22.7% (active) and 37.5% (inactive); in experiment [4], 9.42% (active) and 41.1% (inactive); in [5] it was 3.2% (active) and 27.7% (inactive); in experiment [6], 3.19% (active) and 35.5% (inactive). The growth in experiment [7] was -6.41% (active) and 47.6% (inactive); in [8], -4.06% (active) and 46.2% (inactive); in experiment [9], 6.32% (active) and 39.2% (inactive); in [11], -33.7% (active) and 84.8% (inactive); in [12], -33.9% (active) and 52.7% (inactive); in experiment [13], 10.2% (inactive) and 38.4% (inactive). The growth in [20] is 8.29% (active) and 49.1% (inactive); in experiment [14], 6.96% (active) and 46.2% (inactive); in [15], 12.8% (inactive) and 41.9% (inactive); in experiment [19], 13.5% (inactive) and 62.8% (inactive); in [16], -32.6% (active) and 43.1% (inactive); in experiment [17], -14.6% (active) and 15.4% (inactive).
On to `CC1CCCc2sc3nc(NNC(=O)c4cnccn4)n(-c4ccccc4)c(=O)c3c21` (stereo unspecified), for which the growth in experiment [1] was 26.4% (inactive) and 24.6% (inactive); in [2], 22.4% (inactive) and 26.2% (inactive); in [3] it was 36.4% (inactive) and 2.93% (active); in experiment [4], 25.8% (inactive) and 21.6% (inactive); in experiment [5] it was 4.39% (active) and 8.03% (active); in [6], 30% (inactive) and 27.4% (inactive). For the same compound, the growth in experiment [7] was -38.3% (active) and -65.9% (active); in experiment [8], -33.9% (active) and -8.57% (active); in experiment [9], 0.839% (active) and 2.01% (active); in [11], 11.3% (inactive) and 25.1% (inactive); in [12], 14.8% (inactive) and 7.14% (active); in experiment [13] it was 20% (inactive) and 16.7% (inactive). In addition, the growth in experiment [20] was 8.23% (active) and 5.71% (active); in experiment [14], 30.3% (inactive) and 37.9% (inactive); in experiment [15], 8.58% (active) and 19.9% (inactive); in experiment [19] it was 5.81% (active) and 0.832% (active); in experiment [16] it was 27.8% (inactive); in experiment [17], 3.85% (active) and 0.781% (active). For the same compound, in [18], the growth is 5.36% (active) and 10.6% (inactive).

Values taken from PubChem BioAssay (NCI).
